From PubChem BioAssay AID504840 (Johns Hopkins Ion Channel Center, 2011)
Hit rate of the full screen: of about 1,500 compounds, about 890 (59%) were called active.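 Rule for the calls: active = inhibition of the choline-evoked signal at any tested dose together with a fitted dose-response curve; inactive = no inhibition at any dose or no curve.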 So high a share suggests a set chosen from earlier hits. Only a sample is shown. Potency and affinity values are given separately.

Target: High affinity choline transporter 1 (Homo sapiens) (UniProt Q9GZV3)
Sequence (Q9GZV3 whole entry, looked up): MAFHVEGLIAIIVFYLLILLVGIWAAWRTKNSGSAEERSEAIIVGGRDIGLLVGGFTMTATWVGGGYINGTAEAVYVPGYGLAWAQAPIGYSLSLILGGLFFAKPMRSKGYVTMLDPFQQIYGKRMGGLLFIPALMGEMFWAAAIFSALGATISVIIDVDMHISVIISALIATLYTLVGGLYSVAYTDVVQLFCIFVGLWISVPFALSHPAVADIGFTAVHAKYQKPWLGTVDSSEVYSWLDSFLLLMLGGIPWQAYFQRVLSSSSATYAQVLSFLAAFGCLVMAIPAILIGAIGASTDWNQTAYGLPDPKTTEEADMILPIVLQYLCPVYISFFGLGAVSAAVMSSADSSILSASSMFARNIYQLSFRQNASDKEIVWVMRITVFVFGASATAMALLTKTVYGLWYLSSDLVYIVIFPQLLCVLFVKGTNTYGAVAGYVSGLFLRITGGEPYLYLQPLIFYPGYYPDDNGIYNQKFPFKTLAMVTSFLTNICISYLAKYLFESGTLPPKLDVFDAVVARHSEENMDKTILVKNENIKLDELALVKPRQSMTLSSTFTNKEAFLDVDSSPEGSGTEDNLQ
Test: human choline transporter blockers, potency – cell-based, 5-point CRC, membrane potential dye, dose response (AID 504840);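 note: 0% = buffer-only response and 100% = EC90 choline response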
Settings: HEK293-CHT, choline-induced depolarization, CHT with LV-to-AA double alanine mutation; series mostly up to 37 µM; inhibition: at the top concentration

inhibition, inactive:
O=C(Nc1nonc1-c1ccc(Cl)cc1)c1ccco1 15.7%, Cc1ccc[n+](CC(=O)Nc2cc(C(F)(F)F)ccc2N2CCOCC2)c1 72.7%, COc1ccc(N(C)S(=O)(=O)c2cccc(C(=O)NC3CCC(C)CC3)c2)cc1 (stereo unspecified) 22.7%, CC(=O)N1CCN(S(=O)(=O)c2cccc(C(=O)NC3CCC(C)CC3)c2)CC1 (stereo unspecified) 19.6%, CC1CCCC(NC(=O)c2cccc(N3CCCC3=O)c2)C1C (stereo unspecified) 46%, CN1CCN(S(=O)(=O)c2cccc(C(=O)NC3CCCc4ccccc43)c2)CC1 (stereo unspecified) 60.3%, Cc1cc(C)nc(SCc2cc(=O)c(OC(=O)c3cc([N+](=O)[O-])ccc3Cl)co2)n1 75.3%, Cc1ccnc(SCc2cc(=O)c(OC(=O)c3ccc(S(=O)(=O)N(C)C)cc3)co2)n1 61.1%, O/N=C/c1ccnc(SCc2ccccc2)n1 35.9%, CCCCNS(=O)(=O)c1ccc2nc(SCC(=O)c3ccccc3OC)[nH]c2c1 71.7%, Cc1cc(=O)[nH]c(SCC(=O)c2ccc(C)c(C)c2)n1 58.9%, C=CCNS(=O)(=O)c1ccc(N2C(=O)c3ccccc3C2=O)cc1 16.9%, CC(NC(=O)c1ccc(N2CCNCC2)c([N+](=O)[O-])c1)C12CC3CC(CC(C3)C1)C2 (stereo unspecified) 54.6%, Cc1[nH]n(-c2cccc(Cl)c2)c(=O)c1-c1ccccc1 41.6%, COc1ccc2c(c1)CC(C)C/C2=N\NC(=O)c1ccco1 (stereo unspecified) 29.7%, NC(=O)CC(NC(=O)c1ccc(Br)cc1)c1ccc(N2CCCCCCC2)c([N+](=O)[O-])c1 (stereo unspecified) 30.9%, NC(=O)CC(NC(=O)c1ccccc1)c1ccc(N2CCc3ccccc3C2)c([N+](=O)[O-])c1 (stereo unspecified) 64.7%, NC(=O)CC(NC(=O)c1ccc(Br)cc1)c1ccc(N2CCCCCC2)c([N+](=O)[O-])c1 (stereo unspecified) 44.8%, CCC(CC)Nc1ccc(C(CC(N)=O)NC(=O)c2ccccc2)cc1[N+](=O)[O-] (stereo unspecified) 62.7%, COC(=O)CCCCCCCCCC[N+]1(C)CCCCC1 61.3%, O=S(=O)(Nc1nc2ccccc2s1)c1ccc(Br)s1 28%, COc1ccc(CN2CCN(CC=C(C)C)C(CCO)C2)cc1Cn1cccn1 (stereo unspecified) 27.2%, O=C(O)c1ccc(/C=C2\COc3ccccc3C2=O)cc1 63.5%, O=C(O)c1ccc(-c2nc(-c3ccccc3Cl)cs2)cc1 47.3%, Cc1cc(C)c2nc(N3CCCN(C(=O)c4cnccn4)CC3)c(C#N)cc2c1 61.6%, CN1/C(=C\C=Nc2cc(S(=O)(=O)N3CCOCC3)ccc2N2CCOCC2)C(C)(C)c2ccccc21 71.3%, Cc1ccc(Nc2nnc(-c3ccc(N4CCOCC4)c([N+](=O)[O-])c3)c3ccccc23)cc1 36.8%, Cc1ccc(C(=O)N/C(=C\c2cccs2)C(=O)NC2CCCCC2)cc1 72.8%, O=C(CSc1nc(C(F)(F)F)cc(=O)[nH]1)Nc1cccc2ccccc12 38.9%, Cc1ccc(S(=O)(=O)/N=C(/NC(=S)Nc2c(C)n(C)n(-c3ccccc3)c2=O)c2ccccc2)cc1 21%, CCc1nnc(NC(=O)CSc2nnc(-c3ccccc3OC)n2-c2ccccc2)s1 -41.8%, O=C1c2cccc3c(Nc4ccccc4Cl)c([N+](=O)[O-])cc(c23)C(=O)N1CCO 8.09%, C=Cn1cc[n+](CC(=O)c2ccc(-c3ccccc3)cc2)c1 34.6%, COCCNc1nc(-n2nc(C)cc2C)nc2sc3c(c12)CCCC3 6.14%, CCOC(=O)C(Cc1ccccc1)NC(=O)CCCC(=O)c1ccccc1 (stereo unspecified) 45.2%, Cc1ccc(-c2nn(-c3ccccn3)c(=O)c3ccccc23)cc1 0.865%, COc1ccc(NC(=O)c2sc(N)nc2-c2ccccc2)cc1 46.7%, O=C(CCC1CCCN(c2ncccn2)C1)NCc1ccc(F)c(F)c1 (stereo unspecified) 42.6%, Cn1c(CN2CCN(CCO)CC2)c(C#N)c2ccccc21 55.4%, S=c1[nH]c2cc(Cl)ccc2s1 46%, Cc1cc(C)nc(NS(=O)(=O)c2ccc(NC(=O)C3COc4ccccc4O3)cc2)n1 (stereo unspecified) 41.4%, CN(Cc1nc(-c2cccnc2)no1)S(=O)(=O)c1ccc(Br)cc1 50.2%, O=[N+]([O-])c1ccc(SCCc2ccccn2)cc1 59.6%, O=C1CSC(=S)N1/N=C/c1c(F)cccc1F -6.54%, O=[N+]([O-])c1ccc(N2CCCCC2)nc1 11.8%, CCc1c(C)nc2ncnn2c1N1CCN(S(=O)(=O)c2ccc(OC)cc2)CC1 34.6%, O=C(NNC(=S)NC1CCCCC1)c1ccccc1O 38.4%, c1ccc(-c2ccccc2OCc2nnc3n2CCC3)cc1 23.5%, Cc1ccc2c(c1)C1CN(C)CCC1N2C(=O)c1ccccc1NS(=O)(=O)c1cccc(C(F)(F)F)c1 (stereo unspecified) 71.3%, CN1CCN(c2ncc(CN3C(=O)c4ccccc4C3=O)s2)CC1 36.6%, CCc1cccc(CC)c1NC(=O)c1cccc(NC(=O)c2ccccc2)c1 43.4%, Cc1cccc(C(=O)Nc2sc(-c3ccccc3)cc2C(=O)O)c1 42.6%, COc1cc(CCC(=O)OCC(=O)NCc2ccc(Cl)cc2)cc(OC)c1OC 28.9%, Cc1ccccc1C(=O)OC(C)CN1CCN(C)CC1 (stereo unspecified) 53.2%, CC(C)NS(=O)(=O)c1ccc(CCC(=O)N2CCc3ccccc3C2)cc1 40.9%, Cc1ccc(-c2csc(NC(=O)c3ccc(Br)cc3)c2C(=O)O)cc1 41.5%, COc1cc(C(=O)Nc2scc(-c3ccc(C)cc3)c2C(=O)O)cc(OC)c1OC 40.1%, Cc1ccc(-c2csc(NC(=O)c3ccc(F)cc3)c2C(=O)O)cc1 48.8%, O=C(COC(=O)C1(c2ccccc2F)CCCC1)N1CCN(C(=O)c2ccco2)CC1 16.4%, CC1CCN(C(=O)CCCOc2cc(=O)n(C)c3ccccc23)CC1 28.8%, CC1CCCCC1NC(=O)Cn1nc(-c2ccccc2)ccc1=O (stereo unspecified) 32.7%, COc1cc(NC2CCCCC2O)c2nc(-c3ccc(Cl)cc3)ccc2c1 (stereo unspecified) 31%, Cc1c(NC(=S)NC(=O)c2ccc(-c3ccc(Cl)cc3)o2)cccc1C(=O)O 44.8%, C/C(=N\NC1=NCCN1)c1ccc(Cl)cc1 52.7%, CCCCCNC(=O)c1ccc2c(=O)[nH]c3c(C(=O)NCC4CCCO4)sc(=S)n3c2c1 (stereo unspecified) 83.1%, CCOCCCn1c(=S)[nH]c2cc(C(=O)N3CCN(C4CCCCC4)CC3)ccc2c1=O 53.6%, CCOc1cc2[nH]c(=S)n(C(C)C)c(=O)c2cc1OCC 27.6%, O=C(N/N=C/c1cn[nH]c1-c1ccc(Cl)cc1)c1ccc([N+](=O)[O-])cc1 34.1%, CCOC(=O)C(C)Sc1nnc(NC(=O)c2cccc([N+](=O)[O-])c2C)s1 (stereo unspecified) 35.2%, Cc1ccc(C(=O)NCC(=O)OCC(=O)Nc2ccccc2C#N)s1 15.7%, Cc1c(NC(=O)/C=C/c2cn(-c3ccccc3)nc2-c2ccccc2)c(=O)n(-c2ccccc2)n1C 51.3%, CN(C)CCNC(=O)C(=O)NCC(c1ccc2c(c1)OCO2)N1CCN(c2ccc(F)cc2)CC1 (stereo unspecified) 78.8%, Cc1cccc(N2CCN(C(=O)COc3cc(=O)n(C)c4ccccc34)CC2)c1C 60.2%, COc1ccccc1C(=O)NC(C)c1cccc2ccccc12 (stereo unspecified) 58%, O=S(=O)(Nc1nc2ccccc2s1)c1ccc(Cl)nc1 27.2%, CCN(Cc1ccccc1)S(=O)(=O)c1cc(C(=O)O)ccc1OC 26.3%, O=C(NC1CCCCC1)N(Cc1ccccc1)Cc1ccco1 10%, CCc1ccc(OCc2n[nH]c(=S)n2Cc2ccccc2)cc1 40.3%, O=C(NNC1=C(C(=O)C(F)(F)F)CCC1)c1ccc(Cl)cc1 63.4%, CCc1ccc2c(c1)C1(NN=C(c3ccccc3)S1)C(=O)N2 (stereo unspecified) 47.1%, CCc1ccc2c(c1)C1(NN=C(c3ccc(C)cc3)S1)C(=O)N2 (stereo unspecified) 39.5%, Cc1oc2c(F)c(F)c(F)c(F)c2c1S(=O)(=O)Nc1cccc(C(F)(F)F)c1 36.6%, CC(/C=C1\SC(=S)N(C(C(=O)O)c2ccccc2)C1=O)=C\c1ccccc1 (stereo unspecified) 30.5%, Cc1noc(NS(=O)(=O)c2ccc(NC(=O)c3oc4ccc(Cl)cc4c3C)cc2)c1C 40.5%, Nc1c(C(=O)NCCN2CCOCC2)c2nc3ccccc3nc2n1CCc1ccccc1F 69%, O=C(Nc1cccc(C(F)(F)F)c1)C1CCN(S(=O)(=O)c2cccnc2)CC1 60.6%, CCc1nnc(NC(=O)CSc2ncc(-c3ccccc3)n2C)s1 49.9%, O=C(CSc1ccc2ccccc2c1)Nc1ccncc1 34.9%, CC(Oc1ccc(Cl)cc1)C(=O)NNC(=S)NC(=O)c1ccco1 (stereo unspecified) 58.7%, COc1ccc(Br)cc1C(=O)NC(=S)Nc1ccc(Cl)c(C(=O)O)c1 37.2%, O=C(NNC(=S)Nc1ccc(Br)cc1)c1ccccc1Br 12.1%, CCCc1cc(=O)[nH]c(SCc2nc3ccccc3s2)n1 18.3%, COc1ccccc1-c1coc2cc(O)cc(O)c2c1=O 31.4%, O=C(CCc1ccccc1)c1c(O)cc(O)cc1O 59.7%, Cc1cc(S(=O)(=O)NCc2ccncc2)c(C)cc1Br 12.2%, O=C(Nc1ccccc1Cl)c1ccc(S(=O)(=O)NCC2CCCO2)cc1 (stereo unspecified) 49.5%, CCC1CCCCN1CCCNC(=O)c1ccc(N2CCOCC2)c(NS(=O)(=O)c2ccc(OC)cc2)c1 (stereo unspecified) 68.5%, Cc1ccc(Oc2ccc(S(=O)(=O)NCC(C)(C)N3CCOCC3)cc2)cc1 48.8%, COc1ccc(-n2cnnc2SCC(=O)Nc2cc(S(=O)(=O)N3CCCCC3)ccc2C)cc1 33.9%, Cc1ccccc1CNS(=O)(=O)c1ccc2c(c1)OCCO2 21.9%, CCOC(=O)c1ccc(NS(=O)(=O)c2ccc3c(c2)NC(=O)CCS3)cc1 16.5%, Cc1cccc(C(=O)NNC(=S)NC(=O)c2cccs2)c1 51.2%, Cc1ccccc1C(=O)NNC(=S)NC(=O)c1ccc(Cl)cc1Cl 53.6%, Cc1ccc(C)c(NCC(=O)NNC(=S)Nc2ccccc2)c1 9.53%, Cc1cccc(C(=O)NC(=S)NNC(=O)c2cccs2)c1 62.9%, Cc1ccccc1C(=O)NNC(=S)NC(=O)COc1ccccc1 69.8%
